Compounds without any hit were thinned out: in the full panel of roughly 83,000, 20% have a hit.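 Step 1: grow cells in 96-well plates. Step 2: add test compound at a single concentration. Step 3: incubate 48 h. Step 4: record percent growth.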 Unmarked numbers belong to inactive results. Calls of active or inactive are those of the source. How the source made its calls: active means growth percent below 10; inactive means the rest.
The molecules below were run on NCI-H522 lung (assay: NCI-60 one-dose screen, 48 h (100 = growth as untreated, 0 = no growth, -100 = all killed)). Details: 10 µM unless noted.
COc1cc(/C=C/C(=O)c2ccc(N3CCN(C)CC3)cc2)ccc1F gave a growth of 97.2%. For O=C(Nc1cccc(-c2nc(-c3ccc(NC(=O)c4cccnc4)cc3Cl)no2)c1)Nc1ccc(NC(=O)C2CC2)c(C(F)(F)F)c1, the growth was -43.6% (active). Molecule CCNC(=O)Oc1ccc(/C(=C(/C)c2ccc(Cl)cc2)c2ccc(OCCN3CCCC3)cc2)cc1 has a growth of 96.8%. For CS(=O)c1nccc(-c2c(-c3ccc(F)c(OCc4ccc(F)cc4)c3)nc3sccn23)n1 (stereo not drawn), the growth was -51.8% (active). Work on CN1CCN(c2ccc(NC(=O)Nc3ccc4c(ccn4-c4cccc(C(N)=O)n4)c3)cc2C(F)(F)F)CC1 yielded a growth of 71.6%. With O=c1oc2ccc(-c3ccc(F)cc3F)cc2c(=O)n1-c1ccc(F)c(F)c1 the growth was -2.51% (active). For N#Cc1c(NC(=O)c2ccc(F)c(Cl)c2)sc2c1CCC(=O)C2, the growth was 3.24% (active). CC(C)SC1=NC(=C(C(=N1)NC2=ClC=CC=C2)C#N)C3=CC=CC=C3 gave a growth of 84.5%. Molecule CCOC(=O)c1c(NCC(=O)Nc2cccc(Cl)c2)sc2c1CCCC2 has a growth of 65.9%. For COc1ccc([C@H]2[C@H](O)C(=O)N2c2cc(OC)c(OC)c(OC)c2)cc1, the growth was -20.8% (active). For O=c1[nH]c2cc(Cl)ccc2n1C1CCN(c2ccc3nnc(Cl)n3n2)CC1, the growth was 87.2%. O=C1[C@@H]2Cc3c([nH]c4ccccc34)[C@H](c3c(Cl)cccc3Cl)N2C(=O)CN1C1CCN(Cc2ccccc2)CC1 was tested, and the growth was 63.5%. CS(=O)(=O)c1ccc2c(c1)c1c(n2Cc2ccc(Cl)cc2)CCCC1 showed a growth of 13.7%. In the case of O=C(CCCCCCN1CC(=O)N2[C@@H](c3ccc(Cl)c(F)c3)c3[nH]c4ccccc4c3C[C@H]2C1=O)NO, the growth is reported as 71.7%. O=C(c1ccc(O)cc1)[C@@H]1[C@@H]2CCCN2[C@@]2(C(=O)N(C(=O)c3ccc(F)cc3)c3ccccc32)[C@H]1c1ccc(F)cc1 gave a growth of 93.7%. COc1cc(-c2nc(SCc3ccc(C)cc3)[nH]c(=O)c2C#N)ccc1OCc1ccccc1 was tested, and the growth was 95.6%. CN(C)C(=O)c1ccccc1-n1cnc2ccccc2c1=O was tested, and the growth was 101%. In the case of CCN1C(=O)N(CC)C2SC(N/N=C/c3ccccc3)=NC21 (stereo not drawn), the growth is reported as -34.3% (active). CCOC(=O)Nc1ccc(-c2nc(-c3cccc(O)c3)c(-c3ccnc(Br)c3)[nH]2)cc1 was tested, and the growth was 25.1%. Work on O=C1c2c(c3c4cc(Br)ccc4[nH]c3c3ccc4ccccc4c23)C(=O)N1CCN1CCCCC1 yielded a growth of 68%. With CN(C)CCn1c2ccc(N)cc2c2nc3ccccc3nc21 the growth was 30.1%. Molecule COc1ccc(-c2cc(-c3cccc4ccccc34)n3c(n2)nc2ccccc23)cc1 has a growth of 50.3%. Nc1c(C(=O)c2ccccc2)sc2nc(-c3cnccn3)cc(-c3cccs3)c12 showed a growth of 96.8%. With CCOC(=O)c1c(Nc2ccccc2)nn2c(-c3ccc(OC)c(OC)c3)ccnc12 the growth was 69.3%. O=C(COc1ccc(C2SCC(=O)N2c2ccccc2)cc1)c1ccccc1 (stereo not drawn) showed a growth of 80.6%. In the case of CCn1c2ccc(/C=N/OCCCN(C)C)cc2c2cc(/C=N/OCCCN(C)C)ccc21, the growth is reported as -60.5% (active). N/C(=N\OC(=O)CSc1nc2ccccc2s1)c1ccc2ccccc2c1 was tested, and the growth was 91.2%. In the case of COc1ccc(-c2nc3cc(Cl)c(Cl)cc3n2CC(=O)N=Nc2c(O)[nH]c3ccc(Br)cc23)cc1, the growth is reported as 14%. Oc1ccc(-c2nnc(SCc3ccc(O)c4ncccc34)o2)cc1 gave a growth of 11.4%. For CC1=CC(=O)CC(C)(C)[C@@]1(O)/C=C/C(C)=C\C(=O)O, the growth was -41.6% (active). O=C(N/N=C\c1ccc(Cl)cc1)c1ccc2nc(-c3ccc(Br)cc3)[nH]c2c1 gave a growth of 10.5%. In the case of CS(=O)(=O)c1nccc(-c2c(-c3ccc(F)c(OCc4ccccc4)c3)nc3sccn23)n1, the growth is reported as 74.1%. C=CCn1c(SCC(=O)Nc2ccc(OC)cc2)nnc1-c1ccc(Cl)cc1 showed a growth of 83.4%. Work on CN1C(=O)N(C)C2Nn3c(s/c(=C\c4ccccn4)c3=O)=NC21 (stereo not drawn) yielded a growth of 92.3%. With Oc1ccc(-c2nnc(SCc3ccc(O)c4ncccc34)n2-c2ccccc2)cc1 the growth was -4.72% (active). With Fc1ccccc1/C=C(/C1=NCCN1)n1cnc2ccccc21 the growth was 94.3%. COc1cnc2c(c1)C(=O)c1c-2n(CCCn2ccnc2)c(=O)c2cc(OC)c(OC)cc12 was tested, and the growth was -80.5% (active). With CC[C@@](C)(NC(=O)C(C)(C)NC(=O)[C@@H](NC(=O)[C@@H]1CCCN1C(=O)C(C)(C)NC(=O)[C@H](CC(C)C)NC(=O)CNC(=O)C(C)(C)NC(=O)[C@@H](NC(=O)C(C)(C)NC(=O)[C@H](CCC(N)=O)NC(=O)[C@H](C)NC(=O)C(C)(C)NC(=O)[C@H](C)NC(=O)C(C)(C)NC(=O)[C@H](C)NC(=O)C(C)(C)NC(C)=O)C(C)C)C(C)C)C(=O)N[C@@H](CCC(N)=O)C(=O)N[C@@H](CCC(N)=O)C(=O)N[C@H](CO)CC1CCCCC1 the growth was 1.56% [5 µM] (active).
